From PubChem BioAssay (NCATS)
Results filed as inconclusive are left out. Where a call stands in place of a potency, no number is given. The source made the active and inactive calls. The call rests on the fitted dose curve; in most records, active means well fitted cell-killing curve with a large enough effect; inconclusive means small, poorly fitted or top-dose-only effect, or effect the other way; inactive means no such curve, though single readings can be large or run the other way.

Experiment: Quantitative High-Throughput drug screen in 47 multiple myeloma cell lines against the NCATS MIPE library collection: ARP1_JJKsccF8 cell viability assay (AID 1918928; further: nearly all actives have a fitted effect of over 40% in size)
Details: ARP1 myeloma cells viability, CellTiter-Glo ATP, 48 h; series mostly up to 45.8 µM
Source text: PI: Beverly A. Mock Ph.D.
Laboratory of Cancer Biology and Genetics,
Center for Cancer Research, National Cancer Institute,
National Institute of Health, Bethesda, Maryland
Drug resistance and disease progression are common in multiple myeloma (MM) patients, underscoring the need for new therapeutic combinations. […] We hypothesized that effective combinations would reduce MYC expression and enhance p16 activity. […] These preclinical data identify potentially useful drug combinations for evaluation in drug-resistant MM and reveal potential mechanisms of combined drug sensitivity.
Described herein is the primary MIPE qHTS used to cherrypick compounds. Validated compounds were then further tested for potential synergistic activiy.
[1] Peat TJ, Gaikwad SM, Dubois W, Gyabaah-Kessie N, Zhang S, Gorjifard S, Phyo Z, Andres M, Hughitt VK, Simpson RM, Miller MA, Girvin AT, Taylor A, Williams D, D'Antonio N, Zhang Y, Rajagopalan A, Flietner E, Wilson K, Zhang X, Shinn P, Klumpp-Thomas C, McKnight C, Itkin Z, Chen L, Kazandijian D, Zhang J, Michalowski AM, Simmons JK, Keats J, Thomas CJ, Mock BA. Drug combinations identified by high-throughput screening promote cell cycle transition and upregulate Smad pathways in myeloma. Cancer Lett. 2023 Aug 1;568:216284. doi: 10.1016/j.canlet.2023.216284. Epub 2023 Jun 24. PMID: 37356470; PMCID: PMC10408729.
SEQUENCE No. (e.g., 1, 2, 3, etc.); […] (e.g., Cells, Incubation, Reagent, etc.); VALUE and DESCRIPTION.
1; Cells; 5 uL; white, solid bottom 1536-well Greiner assay plate.
2; Compounds; 23 nL; Kalypsis pin tool (Wako USA) equipped with a 1536-well pin head to transfer to the assay plates.
3; Incubation; 48 hours; 37C incubation.
4; Reagent;5uL; CellTiter Glo (Promega).
5; Detector; 425V; Luminescence; Viewlux PerkinElmer.
NOTES (numbers refer to Sequence numbers above)
1. The cell-based screening methods employed in this study were like those previously published. Briefly, the corresponding myeloma cell lines were screened in 1,536-well plates with 500 cells, 5-uL per well for inhibition of cell viability (assessed by measuring ATP levels with CellTiterGlo).
2. NCATS MIPE 4.0 library of approved and investigational drugs were added using the Kalypsis pin tool. Wells treated with DMSO only for 100% viability and media only cells for 0% viability were used as controls.
3. The assay plates were covered and incubated for 48 hours in a 37C, 5% CO2 incubator with controlled humidity.
4. After 48 hours, CellTilter-GloTM luminescent substrate mix (Promega) reagent was added to the assay plate and plates we incubated for 5 min at room temperature.
5. Signal was measured as median relative luminescence units on a ViewLux (PerkinElmer) multiplate reader.
[1] Heske CM, Davis MI, Baumgart JT, Wilson K, Gormally MV, Chen L, Zhang X, Ceribelli M, Duveau DY, Guha R, Ferrer M, Arnaldez FI, Ji J, Tran HL, Zhang Y, Mendoza A, Helman LJ, Thomas CJ. Matrix Screen Identifies Synergistic Combination of PARP Inhibitors and Nicotinamide Phosphoribosyltransferase (NAMPT) Inhibitors in Ewing Sarcoma. Clin Cancer Res. 2017 Dec 1;23(23):7301-7311. doi: 10.1158/1078-0432.CCR-17-1121. Epub 2017 Sep 12. PMID: 28899971; PMCID: PMC6636827.
Potency means the concentration at half of the fitted maximal effect.

| SMILES | Potency |
| --- | --- |
| C[C@@H](N)C1CCC(C(=O)Nc2ccncc2)CC1 (stereo not given in full) | inactive |
| CCOc1cc(CC(=O)N[C@@H](CC(C)C)c2ccccc2N2CCCCC2)ccc1C(=O)O | inactive |
| Cc1c(OCC(F)(F)F)ccnc1CS(=O)c1nc2ccccc2[nH]1 (stereo not given) | inactive |
| Oc1ccc(OCc2ccccc2)cc1 | 18.7 µM (active) |
| CNC[C@@H](O)[C@@H](O)[C@H](O)[C@H](O)CO | inactive |
| CN(C)CCc1c[nH]c2ccc(Cn3cncn3)cc12 | inactive |
| Cc1cccc(C#Cc2ccccc2)n1 | 20.9 µM (active) |
| Cn1c(NCCN(CCO)CCCc2ccc([N+](=O)[O-])cc2)cc(=O)n(C)c1=O | inactive |
| CC(C)[N+]1(C)[C@@H]2CC[C@H]1CC(OC(=O)C(CO)c1ccccc1)C2 (stereo not given in full) | inactive |
| c1ccc2[nH]c(-c3cscn3)nc2c1 | inactive |
| CCCCCCCCOc1ccccc1C(=O)Nc1ccc(C(=O)OCC[N+](C)(CC)CC)cc1 | 20.9 µM (active) |
| CC1=C(C(=O)O)N2C(=O)[C@@H](NC(=O)[C@H](N)C3=CCC=CC3)[C@H]2SC1 | inactive |
| O=c1cc(N2CCOCC2)oc2c(-c3ccccc3)cccc12 | 18.7 µM (active) |
| CC(=O)NC[C@H]1CN(c2ccc(N3CCOCC3)c(F)c2)C(=O)O1 | 18.7 µM (active) |
| O=C(NC(Cc1cc(=O)[nH]c2ccccc12)C(=O)O)c1ccc(Cl)cc1 (stereo not given) | inactive |
| O=C1NC(=O)C(c2ccccc2[N+](=O)[O-])=C1Nc1ccc(O)c(Cl)c1 | inactive |
| CC1(C)CCC(C)(C)c2cc(NC(=O)c3ccc(C(=O)O)cc3)ccc21 | inactive |
| O=Nc1c(-c2c(O)[nH]c3cc(Br)ccc23)[nH]c2ccccc12 | 14.8 µM (active) |
| Nc1cccc2c1CN(C1CCC(=O)NC1=O)C2=O (stereo not given) | inactive |
| CN(C)C(=O)[C@H](O)[C@H](Cc1ccccc1)NC(=O)c1cc2cc(Cl)ccc2[nH]1 | 16.6 µM (active) |

| SMILES | Potency |
| --- | --- |
| CCC1=C(C)CN(C(=O)NCCc2ccc(S(=O)(=O)NC(=O)NC3CCC(C)CC3)cc2)C1=O (stereo not given) | inactive |
| CN1CCC(=C2c3ccccc3CCc3sccc32)CC1 | inactive |
| Cc1cc(=O)oc2cc(O)ccc12 | inactive |
| O=C(OC1C[C@H]2CC[C@@H](C1)[N+]21CCCC1)C(O)(c1ccccc1)c1ccccc1 (stereo not given in full) | inactive |
| Oc1ccc2ccccc2c1SSc1c(O)ccc2ccccc12 | 23.5 µM (active) |
| CC(C)[C@H](N)C(=O)OCCOCn1cnc2c(=O)[nH]c(N)nc21 | inactive |
| CN(C)CCCC1(c2ccc(F)cc2)OCc2cc(C#N)ccc21 (stereo not given) | inactive |
| NNc1nncc2ccccc12 | inactive |
| COc1ccc(C2(C#N)CCC(C(=O)O)CC2)cc1OC1CCCC1 (stereo not given) | inactive |
| Clc1ccc(C(Cn2ccnc2)OCc2c(Cl)cccc2Cl)c(Cl)c1 (stereo not given) | 23.5 µM (active) |
| O=P(O)(O)C(O)(Cn1ccnc1)P(=O)(O)O | inactive |
| O=C1CCc2ccc(OCCCCN3CCN(c4cccc(Cl)c4Cl)CC3)cc2N1 | 23.5 µM (active) |
| CC1Cc2ccccc2N1NC(=O)c1ccc(Cl)c(S(N)(=O)=O)c1 (stereo not given) | inactive |
| CC1(C)C(=O)N(CCN2CCC(C(=O)c3ccc(F)cc3)CC2)c2ccccc21 | 20.9 µM (active) |
| N=C(N=C(N)N)N1CCOCC1 | inactive |
| O=C1c2c(O)cc(O)cc2OC(c2ccc(O)c(O)c2)C1O (stereo not given) | inactive |
| CCN(CC)CCOc1ccc(Nc2ncc3cc(-c4c(Cl)cccc4Cl)c(=O)n(C)c3n2)cc1 | 2.64 µM (active) |
| CN(C)[C@@H](CCOc1cccc2ccccc12)c1ccccc1 | 26.4 µM (active) |
| CN(C)c1ccc2nc3ccc(=[N+](C)C)cc-3sc2c1 | 1.66 µM (active) |
| C[C@H](Cc1ccc(O)c(O)c1)[C@@H](C)Cc1ccc(O)c(O)c1 | 20.9 µM (active) |
